Measured values reported in the supplement of paper PMC12669032.

Key:
Assay in all cases: growth AUC relative to DMSO control (median of replicates) (fraction); higher = more growth (less inhibition), active = hit call of the paper
Details in all cases: 20 µM; 24 h;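 active = AUC reduced over 20% with Padj below 0.05 in at least 2 of 3 replicates; inactive = otherwise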
Coprococcus comes = tested on: Coprococcus comes
Procedure, shortened: (§1)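 Gut bacteria were grown singly in mGAM at 37 °C without oxygen, from OD600 0.05, alongside 20 µM compound in 1% DMSO, and OD600 was read each hour for 24 h. Area under the growth curve was normalised to the median of solvent-only wells per plate, or to row and column medians on the industrial chemical plate. The minimum OD was set to 0 beforehand, and the reported value is the median of three biological replicates grown on separate days.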

Escherichia coli ED1a = tested on: Escherichia coli ED1a
Procedure, shortened: as §1

Escherichia coli IAI1 = tested on: Escherichia coli IAI1
Procedure, shortened: as §1

Eubacterium rectale = tested on: Eubacterium rectale
Procedure, shortened: as §1

[1] = tested on: Fusobacterium nucleatum subsp. animalis
Procedure, shortened: as §1

Lactobacillus gasseri = tested on: Lactobacillus gasseri
Procedure, shortened: as §1

Lactobacillus paracasei = tested on: Lactobacillus paracasei
Procedure, shortened: as §1

Odoribacter splanchnicus = tested on: Odoribacter splanchnicus
Procedure, shortened: as §1

[2] = tested on: Parabacteroides distasonis
Procedure, shortened: as §1

Parabacteroides merdae = tested on: Parabacteroides merdae
Procedure, shortened: as §1

Roseburia intestinalis = tested on: Roseburia intestinalis
Procedure, shortened: as §1

Streptococcus salivarius = tested on: Streptococcus salivarius
Procedure, shortened: as §1

Measured: growth AUC

COc1cc(OC)nc(NC(=O)NS(=O)(=O)N(C)S(C)(=O)=O)n1
inactive: Coprococcus comes 1 | Escherichia coli ED1a 1.02 | Escherichia coli IAI1 1.01 | Eubacterium rectale 1.04 | [1] 1.01 | Lactobacillus gasseri 1.06 | Lactobacillus paracasei 1.04 | Odoribacter splanchnicus 1.06 | [2] 1.01 | Parabacteroides merdae 0.983 | Roseburia intestinalis 0.99 | Streptococcus salivarius 1.02

CCc1cccc(C)c1NC(C)C(=O)O (racemic)
inactive: Coprococcus comes 1.04 | Escherichia coli ED1a 0.986 | Escherichia coli IAI1 0.977 | Eubacterium rectale 1.19 | [1] 1.04 | Lactobacillus gasseri 0.97 | Lactobacillus paracasei 0.968 | Odoribacter splanchnicus 0.999 | [2] 0.978 | Parabacteroides merdae 1 | Roseburia intestinalis 1.04 | Streptococcus salivarius 1.02

CCCCOC(=O)C(C)Oc1ccc(Oc2ccc(C(F)(F)F)cn2)cc1 (stereo not given)
inactive: Coprococcus comes 0.987 | Escherichia coli ED1a 1.02 | Escherichia coli IAI1 1.01 | Eubacterium rectale 1.09 | [1] 0.997 | Lactobacillus gasseri 0.914 | Lactobacillus paracasei 0.985 | Odoribacter splanchnicus 1.02 | [2] 0.768 | Parabacteroides merdae 0.961 | Roseburia intestinalis 0.932 | Streptococcus salivarius 0.974

COCC(=O)N(c1c(C)cccc1C)C(C)C(=O)O (stereo not given)
inactive: Coprococcus comes 1.01 | Escherichia coli ED1a 1 | Escherichia coli IAI1 1.01 | Eubacterium rectale 1.09 | [1] 1.15 | Lactobacillus gasseri 1.04 | Lactobacillus paracasei 1.02 | Odoribacter splanchnicus 1.01 | [2] 1.01 | Parabacteroides merdae 1.05 | Roseburia intestinalis 1.01 | Streptococcus salivarius 1.01

O=C=NC1CCC(CC2CCC(N=C=O)CC2)CC1 (stereo not given)
inactive: Coprococcus comes 1.08 | Escherichia coli ED1a 1.02 | Escherichia coli IAI1 1.03 | Eubacterium rectale 0.973 | [1] 1.05 | Lactobacillus gasseri 0.921 | Lactobacillus paracasei 1.12 | Odoribacter splanchnicus 1.06 | [2] 1 | Parabacteroides merdae 1.02 | Roseburia intestinalis 1.06 | Streptococcus salivarius 1.01

O=C(NC(=O)c1c(F)cccc1F)Nc1cc(C(F)(F)F)cc(C(F)(F)F)c1Cl
inactive: Coprococcus comes 0.932 | Escherichia coli ED1a 0.949 | Escherichia coli IAI1 0.971 | Eubacterium rectale 0.941 | [1] 0.989 | Lactobacillus gasseri 1.33 | Lactobacillus paracasei 0.861 | Odoribacter splanchnicus 0.936 | [2] 0.948 | Parabacteroides merdae 0.951 | Roseburia intestinalis 0.942 | Streptococcus salivarius 0.922

CNc1nc(NC(C)C)nc(SC)n1
inactive: Coprococcus comes 0.962 | Escherichia coli ED1a 1 | Escherichia coli IAI1 0.988 | Eubacterium rectale 0.879 | [1] 0.922 | Lactobacillus gasseri 1.18 | Lactobacillus paracasei 1.05 | Odoribacter splanchnicus 0.984 | [2] 0.985 | Parabacteroides merdae 0.993 | Roseburia intestinalis 0.995 | Streptococcus salivarius 0.975

CCOC(N)=O
inactive: Coprococcus comes 1.03 | Escherichia coli ED1a 1.01 | Escherichia coli IAI1 1.03 | Eubacterium rectale 1 | [1] 1.04 | Lactobacillus gasseri 1.02 | Lactobacillus paracasei 1.02 | Odoribacter splanchnicus 0.955 | [2] 1.1 | Parabacteroides merdae 1.03 | Roseburia intestinalis 1.05 | Streptococcus salivarius 1.01

COC1CCC2(CC1)NC(=O)C(c1cc(C)ccc1C)=C2OC1OC(CO)C(O)C(O)C1O (stereo not given)
inactive: Coprococcus comes 1.03 | Escherichia coli ED1a 1.03 | Escherichia coli IAI1 1.03 | Eubacterium rectale 1.1 | [1] 1.17 | Lactobacillus gasseri 0.948 | Lactobacillus paracasei 1.01 | Odoribacter splanchnicus 0.994 | [2] 1.01 | Parabacteroides merdae 1.05 | Roseburia intestinalis 1 | Streptococcus salivarius 1.01

COc1cccc(N(C)C(=S)Oc2cccc(C(C)(C)C)c2)n1
inactive: Coprococcus comes 0.954 | Escherichia coli ED1a 0.997 | Escherichia coli IAI1 0.982 | Eubacterium rectale 0.896 | [1] 0.971 | Lactobacillus gasseri 1.06 | Lactobacillus paracasei 0.707 | Odoribacter splanchnicus 1.11 | [2] 0.951 | Parabacteroides merdae 0.933 | Roseburia intestinalis 0.984 | Streptococcus salivarius 0.967

O=C(O)[C@@H](S)[C@@H](S)C(=O)O
inactive: Coprococcus comes 1.03 | Escherichia coli ED1a 1.02 | Escherichia coli IAI1 1.03 | Eubacterium rectale 1.18 | [1] 1.05 | Lactobacillus gasseri 0.993 | Lactobacillus paracasei 1.02 | Odoribacter splanchnicus 0.985 | [2] 1.04 | Parabacteroides merdae 1.04 | Roseburia intestinalis 1 | Streptococcus salivarius 0.997

CCCCOCN(C(=O)CS(=O)(=O)[O-])c1c(CC)cccc1CC.[Na+]
inactive: Coprococcus comes 0.957 | Escherichia coli ED1a 0.973 | Escherichia coli IAI1 0.991 | Eubacterium rectale 0.975 | [1] 0.947 | Lactobacillus gasseri 0.914 | Lactobacillus paracasei 0.957 | Odoribacter splanchnicus 0.938 | [2] 1 | Parabacteroides merdae 0.962 | Roseburia intestinalis 0.935 | Streptococcus salivarius 0.97

COC(=O)C(C)Oc1cc(Cl)c(Cl)cc1Cl (stereo not given)
inactive: Coprococcus comes 1 | Escherichia coli ED1a 0.985 | Escherichia coli IAI1 1.05 | Eubacterium rectale 0.975 | [1] 1.03 | Lactobacillus gasseri 1.12 | Lactobacillus paracasei 0.883 | Odoribacter splanchnicus 0.927 | [2] 0.994 | Parabacteroides merdae 0.974 | Roseburia intestinalis 1.01 | Streptococcus salivarius 1.02

CCc1cccc(CC)c1N(COC)C(=O)C(=O)O
inactive: Coprococcus comes 0.981 | Escherichia coli ED1a 1.05 | Escherichia coli IAI1 0.999 | Eubacterium rectale 0.948 | [1] 1.04 | Lactobacillus gasseri 0.999 | Lactobacillus paracasei 1 | Odoribacter splanchnicus 1.01 | [2] 1.02 | Parabacteroides merdae 0.991 | Roseburia intestinalis 1 | Streptococcus salivarius 1.02

COC(=O)Nc1ccc(Cl)c(Cl)c1
inactive: Coprococcus comes 0.987 | Escherichia coli ED1a 0.999 | Escherichia coli IAI1 0.939 | Eubacterium rectale 0.973 | [1] 0.926 | Lactobacillus gasseri 1.15 | Lactobacillus paracasei 1.08 | Odoribacter splanchnicus 0.974 | [2] 0.986 | Parabacteroides merdae 0.956 | Roseburia intestinalis 1 | Streptococcus salivarius 0.918

CCOC(=O)C1=NOC(c2ccccc2)(c2ccccc2)C1
inactive: Coprococcus comes 0.974 | Escherichia coli ED1a 0.974 | Escherichia coli IAI1 0.997 | Eubacterium rectale 0.932 | [1] 0.956 | Lactobacillus gasseri 0.99 | Lactobacillus paracasei 1.06 | Odoribacter splanchnicus 0.944 | [2] 1.14 | Parabacteroides merdae 0.948 | Roseburia intestinalis 1.01 | Streptococcus salivarius 0.959

CCCOC(=O)c1ccc(C(=O)OCCC)nc1
inactive: Coprococcus comes 1.05 | Escherichia coli ED1a 1 | Escherichia coli IAI1 1 | Eubacterium rectale 1.03 | [1] 0.944 | Lactobacillus gasseri 0.966 | Lactobacillus paracasei 0.861 | Odoribacter splanchnicus 1.07 | [2] 1 | Parabacteroides merdae 0.986 | Roseburia intestinalis 0.977 | Streptococcus salivarius 0.996

S=C([S-])NCCNC(=S)[S-].[Zn+2]
inactive: Coprococcus comes 0.994 | Escherichia coli ED1a 0.998 | Escherichia coli IAI1 0.992 | Eubacterium rectale 1.1 | [1] 0.978 | Lactobacillus gasseri 0.966 | Lactobacillus paracasei 1.01 | Odoribacter splanchnicus 0.999 | [2] 1.01 | Parabacteroides merdae 0.974 | Roseburia intestinalis 0.975 | Streptococcus salivarius 0.97

CCCCOCCOC(=O)COc1nc(Cl)c(Cl)cc1Cl
inactive: Coprococcus comes 0.982 | Escherichia coli ED1a 0.994 | Escherichia coli IAI1 0.973 | Eubacterium rectale 1.02 | [1] 0.984 | Lactobacillus gasseri 0.917 | Lactobacillus paracasei 0.962 | Odoribacter splanchnicus 1.09 | [2] 0.978 | Parabacteroides merdae 0.956 | Roseburia intestinalis 0.995 | Streptococcus salivarius 0.998

CN(C)C(=O)Nc1ccccc1
inactive: Coprococcus comes 0.965 | Escherichia coli ED1a 0.951 | Escherichia coli IAI1 0.978 | Eubacterium rectale 0.978 | [1] 0.961 | Lactobacillus gasseri 1.03 | Lactobacillus paracasei 0.949 | Odoribacter splanchnicus 1.04 | [2] 1.05 | Parabacteroides merdae 1.02 | Roseburia intestinalis 0.983 | Streptococcus salivarius 0.969

CC1COc2ccccc2N1C(=O)C(Cl)Cl (stereo not given)
inactive: Coprococcus comes 0.887 | Escherichia coli ED1a 0.985 | Escherichia coli IAI1 0.973 | Eubacterium rectale 0.989 | [1] 0.688 | Lactobacillus gasseri 0.903 | Lactobacillus paracasei 1.11 | Odoribacter splanchnicus 0.979 | [2] 0.931 | Parabacteroides merdae 0.95 | Roseburia intestinalis 0.92 | Streptococcus salivarius 0.944

CCN(CC)C(=O)c1cccc(C)c1
inactive: Coprococcus comes 0.974 | Escherichia coli ED1a 1 | Escherichia coli IAI1 1.01 | Eubacterium rectale 1.06 | [1] 1.04 | Lactobacillus gasseri 0.966 | Lactobacillus paracasei 0.977 | Odoribacter splanchnicus 1.13 | [2] 1.01 | Parabacteroides merdae 1.04 | Roseburia intestinalis 0.967 | Streptococcus salivarius 0.96

CNC(=O)/C(=N/OC)c1ccccc1COc1cc(C)ccc1C
inactive: Coprococcus comes 0.974 | Escherichia coli ED1a 1.01 | Escherichia coli IAI1 1 | Eubacterium rectale 0.92 | [1] 0.931 | Lactobacillus gasseri 1.01 | Lactobacillus paracasei 1.01 | Odoribacter splanchnicus 0.981 | [2] 0.92 | Parabacteroides merdae 0.926 | Roseburia intestinalis 1.02 | Streptococcus salivarius 1.06

O=C(O)CCCc1c[nH]c2ccccc12
inactive: Coprococcus comes 1.01 | Escherichia coli ED1a 0.955 | Escherichia coli IAI1 0.962 | Eubacterium rectale 1.07 | [1] 0.971 | Lactobacillus gasseri 0.832 | Lactobacillus paracasei 0.884 | Odoribacter splanchnicus 0.989 | [2] 0.922 | Parabacteroides merdae 0.984 | Roseburia intestinalis 0.96 | Streptococcus salivarius 1

CCCN(CCOc1c(Cl)cc(Cl)cc1Cl)C(=O)NC=O
inactive: Coprococcus comes 0.965 | Escherichia coli ED1a 1.04 | Escherichia coli IAI1 0.993 | Eubacterium rectale 1.02 | [1] 1.01 | Lactobacillus gasseri 1.09 | Lactobacillus paracasei 0.9 | Odoribacter splanchnicus 0.956 | [2] 0.925 | Parabacteroides merdae 0.991 | Roseburia intestinalis 0.979 | Streptococcus salivarius 0.993
